Records with an inconclusive call do not appear. Active and inactive are the calls of the source. How the source made its calls: active means hit-call score of the fitted dose curve at least 0.9, where 1 is the maximum; inconclusive means response in the unintended direction; inactive means score below 0.9.
Biological target: Estrogen receptor (Homo sapiens) (UniProt P03372)
Experiment: ERF_TW_NR_COA_hESR1: Eurofins (ERF) Nuclear Receptor (NR) Functional Coactivator Assay for human Estrogen Receptor alpha (ERa) Agonism
Protocol: ERF_TW_NR_COA_hESR1 is a biochemical, single-readout assay that uses extracted gene-proteins in a cell-free assay. Measurements were taken 0.16 hours after chemical dosing in a 96-well plate. See ERalpha Human Estrogen NHR Functional Agonist Coactivator Assay, Panlabs.ERF_TW_NR_COA_hESR1 is an assay component calculated from the ERF_TW_NR_COA_hESR1 assay. It is designed to measure FRET using a type of binding reporter as detected by fluorescence intensity of estriol with fluorimetry technology.Data from the assay component ERF_TW_NR_COA_hESR1 was analyzed at the assay endpoint, ERF_TW_NR_COA_hESR1, in the positive analysis fitting direction relative to DMSO as the negative control and baseline of activity. Using a type of binding reporter, gain-of-signal activity can be used to understand changes in binding as they relate to gene ESR1. To generalize the intended target to other relatable targets, this assay endpoint is annotated to the nuclear receptor intended target family, where the subfamily is steroid.
Test compound and/or vehicle is incubated with the 7 nM estrogen receptor alpha (ERalpha)-LBD and coactivator peptide for 10 minutes at RT. Determination of the amount of complex formed is read spectrofluorimetrically at 520 nm/490 nm. Test compound-induced increase fluorescence by 50 percent or more (>/=50%) relative to the 1 uM Estriol response indicates possible ERalpha receptor agonist activity.

Chain of Estrogen receptor (Homo sapiens) (P03372 whole entry, looked up): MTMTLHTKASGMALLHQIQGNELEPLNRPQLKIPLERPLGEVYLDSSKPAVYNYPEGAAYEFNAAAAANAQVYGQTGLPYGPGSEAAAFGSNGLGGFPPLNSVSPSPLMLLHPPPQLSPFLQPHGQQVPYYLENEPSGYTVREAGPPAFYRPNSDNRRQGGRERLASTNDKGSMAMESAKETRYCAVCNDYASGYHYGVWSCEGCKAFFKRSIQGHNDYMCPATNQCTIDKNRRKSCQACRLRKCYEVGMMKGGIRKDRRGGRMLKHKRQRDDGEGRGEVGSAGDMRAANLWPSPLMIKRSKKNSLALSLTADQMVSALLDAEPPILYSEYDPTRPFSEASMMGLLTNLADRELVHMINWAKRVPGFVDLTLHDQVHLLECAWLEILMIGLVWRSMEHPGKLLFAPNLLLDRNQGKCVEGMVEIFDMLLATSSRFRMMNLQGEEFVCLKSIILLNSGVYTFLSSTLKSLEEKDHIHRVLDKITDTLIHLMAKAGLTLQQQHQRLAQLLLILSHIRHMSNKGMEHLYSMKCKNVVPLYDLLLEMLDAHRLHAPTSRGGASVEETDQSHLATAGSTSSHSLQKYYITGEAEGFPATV

AC50, active:
OCCCC(F)(F)C(F)(F)C(F)(F)C(F)(F)C(F)(F)C(F)(F)C(F)(F)F 43.3 µM, OCCC(F)(F)C(F)(F)C(F)(F)C(F)(F)C(F)(F)C(F)(F)F 50.2 µM, O=P(O)(O)OCCC(F)(F)C(F)(F)C(F)(F)C(F)(F)C(F)(F)C(F)(F)F 9.12 µM, OCC(F)(F)C(F)(F)C(F)(F)C(F)(F)C(F)(F)C(F)(F)C(F)(F)C(F)(F)CO 0.467 µM, FC(F)(I)C(F)(F)C(F)(F)C(F)(F)C(F)(F)C(F)(F)I 7.81 µM, FC(F)(F)C(F)(F)C(F)(F)C(F)(F)C(F)(F)C(F)(F)I 4.11 µM, OCC(F)(F)C(F)(F)C(F)(F)C(F)(F)C(F)(F)C(F)(F)CO 1.53 µM, C=CC(=O)OCC(F)(F)C(F)(F)C(F)(F)C(F)(F)C(F)(F)C(F)(F)C(F)(F)C(F)F 37.5 µM

outcome, inactive:
OCCC(F)(F)C(F)(F)C(F)(F)C(F)(F)C(F)(F)C(F)(F)C(F)(F)C(F)(F)F, FC(F)(I)C(F)(F)C(F)(F)C(F)(F)I, N=C(N)C(F)(F)C(F)(F)C(F)(F)C(F)(F)C(F)(F)C(F)(F)C(F)(F)F, O=C(CC(=O)C(F)(F)C(F)(F)C(F)(F)F)c1cccs1, NC(=O)C(F)(F)C(F)(F)C(F)(F)C(F)(F)C(F)(F)C(F)(F)C(F)(F)F

Reference: PubChem BioAssay AID2284377 (EPA ToxCast)
